Screens (PubChem BioAssay)
IL-2 act = qHTS of IL-2 Activators; actives 0.065% (n = 360,000); activation, % (series mostly up to about 46 µM); IL-2 activation reporter assay, cell-based qHTS; stimulated with anti-CD3/CD4/CD28 beads; in transgenic mouse T cells; in the data active = activation above about 50%; inconclusive = mostly about 30% to 49%; also: 0% is about no effect
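Using fluorescent plate cytometry, EGFP and DsRed are detected in transgenic mouse T cells stimulated 18 h at 37 degrees C with antibody-coated beads after 60 min compound pretreatment.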
A549 viability = Nrf2 qHTS screen for inhibitors: counterscreen for cytotoxicity. A549 ARE-Fluc cells, CellTiter-Fluor viability, 18-24 h. Potency, µM (top dose mostly 46 µM), for inactives: at the top dose activity change, negative = cytotoxicity, most hits filed as inhibitors. actives 0.16% (n = 390,000). AID 504648, 2011; also: potency is read from the fitted curve at half-maximal effect; % is scaled to controls: 0 for no effect and ±100 for the full control effect
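A549 ARE-Fluc cells in 5% FBS OPTI-MEM, 5000 cells/well, rested 2 h then exposed to compounds in concentration-response for 18-24 h at 37 °C. Viability by CellTiter-Fluor fluorescence (Ex 405/Em 525) after 30 min; luciferase luminescence (BugLite, 15 min, RT) read afterwards.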
p53 reactivation = qHTS assay for re-activators of p53 using a Luc reporter; actives 0.063% (n = 320,000); H1299 p53-A138V BP100-luciferase reporter, luminescence, 24 h; Potency, µM (titrated, usually from 92.2 µM), for inactives: top-dose activity change, positive = activation, actives largely listed as activators; also: potency is read from the fitted curve at half-maximal effect; % of control where 0% means no effect; nearly all actives have a fitted effect of over 45% in size
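H1299 (p53-null), stable ts p53-A138V + BP100-Luc; 1000 cells/well, Opti-MEM/10% FBS; cpd 4 pt, 1:5; 24 h, 37 deg C, 5% CO2; detection reagent 10 min RT; luminescence.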
Nrf2 activator = qHTS of Nrf2 Activators; AREc32 ARE-luciferase reporter (MCF7-derived line), luminescence, 24 h; Potency, µM (doses to about 46.1 µM), inactives show top-dose activation, actives largely listed as activators; actives 0.31% (n = 410,000); AID 624171, 2012; also: potency is read from the fitted curve at half-maximal effect; % of control where 0% means no effect; nearly all actives have a fitted effect of over 65% in size
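Cells of the AREc32 ARE-luciferase line are plated in OPTI-MEM containing 5% FBS and left overnight at 37 deg C. Compounds are pinned in, incubation continues 24 hr, and firefly luciferase signal is then measured.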
BRCA1 expr act = qHTS Assay to Identify Small Molecule Activators of BRCA1 Expression; actives 1.1% (n = 380,000); MCF7-BRCA1-FFLuc reporter, luminescence, 48 h; response scale: scaled: vehicle 0%, 10 µM genistein 100%; Potency, µM (top dose mostly 46.1 µM), without a hit: at the top dose activation, hits mostly activators; also: potency is read from the fitted curve at half-maximal effect; nearly all actives have a fitted effect of over 80% in size
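Luminescence from a BRCA1-driven firefly luciferase in MCF7 cells was the read-out, taken 15 min after substrate addition following 48 h compound exposure at 37 °C. Data were normalized to a 10 microM genistein control and DMSO vehicle.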
Nrf2 inh = Nrf2 qHTS screen for inhibitors; AID 504444, 2011; Potency, µM (doses to about 46 µM), inactives show at the highest dose activity change, negative = inhibition, actives largely listed as inhibitors; A549 ARE-Fluc reporter, luciferase luminescence, 18-24 h; actives 2.1% (n = 360,000); also: potency is read from the fitted curve at half-maximal effect; % is scaled to controls: 0 for no effect and ±100 for the full control effect; nearly all actives have a fitted effect of over 60% in size
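Nrf2 activity is the BugLite luminescence, read 15 min after reagent at room temperature, following CellTiter-Fluor cytotoxicity readout (30 min, 37C). Compound titrations were applied for 18-24 h to 5000 A549 ARE_Fluc cells/well in 5% FBS OPTI-MEM.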
* = called active by the depositor; ? = inconclusive; / = no result shown. Shown are actives, neighbours in structure and some others; about 3.2% of the full set was active somewhere. Unless noted, calls follow the shape of the dose curve; as a rule, active = well fitted curve in the direction sought with a large enough effect; inconclusive = small, poorly fitted or top-dose-only effect, or another doubt; inactive = no such curve, though single readings can be large; an effect the other way counts as inactive or inconclusive.

SMILES | IL-2 act | A549 viability | p53 reactivation | Nrf2 activator | BRCA1 expr act | Nrf2 inh
Cc1ccc2c(cnn2C(=O)CCCC(=O)NC(C)c2ccccc2)c1 (stereo unspecified) | -4 | 2% | 18% | -1% | 2.5µM* | ?
CN(CC(=O)Nc1ccc(Cl)c(C(F)(F)F)c1)CC(=O)NC1CCCCC1 | 1 | ? | -9% | 0% | -35% | 12µM*
CCOC(=O)C(C)Sc1ccc2nnc(-c3ccc(OCC)cc3)n2n1 (stereo unspecified) | / | -15% | / | / | -5% | ?
COc1ccc(OC)c(NC(=O)/C=C/c2ccccc2[N+](=O)[O-])c1 | 3 | 2% | -3% | 22% | -26% | -4%
Cc1ccc(OCCn2c(=O)sc3ccccc32)cc1 | -4 | 6% | ? | 7% | 5.6µM* | /
Cc1ccc(NC(=O)Cn2c(=O)c3cccn3c3ccccc32)c(C)c1 | -2 | 5% | -5% | 0% | 4% | -10%
COc1cccc(NC(=O)CSc2c(C)cnc3c2c(=O)n(C)c(=O)n3C)c1 | / | 13% | / | ? | / | /
CC1CCc2c(sc3nc(-c4cc5cc(Br)ccc5oc4=O)[nH]c(=O)c23)C1 (stereo unspecified) | / | 6% | / | -1% | / | ?
CCc1ccc(CNC(=O)C(C)n2ccc3cc(S(=O)(=O)N4CCCCCC4)ccc32)cc1 (stereo unspecified) | / | -4% | / | 4% | / | ?
CCOC(=O)c1ccc(NC(=O)c2c(NCc3sccc3C)sc3c2CCC(C)C3)cc1 (stereo unspecified) | / | 1% | / | 7% | / | /
CC1=CCC(COC(=O)Nc2ccccc2)CC1 (stereo unspecified) | 0 | -3% | ? | 4% | 3.5µM* | /
C[C@H](CO)N1C[C@H](C)[C@@H](CN(C)C(=O)Nc2ccc(C(F)(F)F)cc2)Oc2c(NS(=O)(=O)c3cccs3)cccc2C1=O | 1 | -4% | -4% | 0% | -23% | 13%
Cc1ccc(CNC(=O)c2cnn(-c3ccc(F)cc3F)c2C2CCN(C(=O)OC(C)(C)C)CC2)cc1 | / | ? | / | -1% | / | 16µM*
O=C(C1CCC(CNS(=O)(=O)c2cccc3nsnc23)CC1)N1CCN(c2ccccn2)CC1 (stereo unspecified) | 0 | -5% | 1% | 6% | -35% | 21µM*
CS(=O)(=O)Nc1cccc(C2=NN(C(=O)c3ccccc3)C(c3cccs3)C2)c1 (stereo unspecified) | -1 | -12% | -2% | 5% | -22% | ?
COc1ccc(N2CCN(C(=O)CS(=O)(=O)c3cccc4nsnc34)CC2)cc1 | / | -2% | / | 0% | 16% | /
Cc1cc(C)cc(NS(=O)(=O)c2ccc3c(c2)NC(=O)C(C)S3)c1 (stereo unspecified) | / | 6% | / | 0% | / | ?
Nc1ccc2nc3c(=O)n(C4CCCCC4)c(=O)[nH]c3nc2c1 | 2 | 3% | 12% | 5% | 7.1µM* | 0%
COc1ccc(NC(=O)C2CCC2)cc1S(=O)(=O)Nc1cc(C)ccc1Br | 0 | ? | 2% | 0% | -37% | 21µM*
CC1CNCCN1S(=O)(=O)c1cccc2cnccc12 (stereo unspecified) | -1 | -7% | -3% | 7% | 6% | 18µM*
CCc1ccc(NC(=O)CSc2nc(=O)n(Cc3ccco3)c3c2CCC3)cc1 | / | -15% | / | -1% | / | /
CN(C)CCCN1C(=O)c2cccc3cccc(c23)C1=O | 0 | -14% | / | 22% | -77% | ?
CCOc1cc(/C=N\NC(=O)c2ccc(NC(=O)C(C)(C)C)cc2)ccc1OC(=O)c1ccc(C)cc1 | 0 | -7% | 1% | -1% | -43% | 10µM*
Cc1ccc(NC(=O)c2c(NC(=O)c3ccccc3)sc3c2CCC3)cc1 | / | 1% | / | 1% | / | 11%
COc1ccc2sc3ccccc3c(=O)c2c1 | -1 | -6% | 18% | ? | 5.6µM* | 26%
SMILES | IL-2 act | A549 viability | p53 reactivation | Nrf2 activator | BRCA1 expr act | Nrf2 inh
COc1ccc(Nc2nc(N)nc(CSc3nccn3C)n2)cc1 | 0 | -5% | -2% | 0% | 3.2µM* | ?
CCOC(=O)CS(=O)(=O)c1nc(-c2ccccc2)cc(C(F)(F)F)n1 | -1 | ? | -15% | ? | -108% | ?
O=C(Cc1ccccc1)c1ccc(O)cc1 | 0 | -1% | / | 2% | 11µM* | -1%
COc1ccc(-c2nc3sc(CCNC(=O)c4cccc(C(F)(F)F)c4)c(C)n3n2)cc1 | / | -17% | / | 5% | 6.3µM* | /
O=C(CN1CCN(Cc2ccc(F)cc2)C1=O)NCc1ccc(F)cc1 | / | 19% | / | 0% | / | /
COc1ccc(N(CC(=O)NCCc2ccc(C)cc2)S(=O)(=O)c2c(C)noc2C)cc1 | -1 | -19% | 2% | 2% | -22% | 23µM*
CCOc1cc(C2c3c(oc4ccccc4c3=O)C(=O)N2Cc2ccccc2Cl)ccc1O (stereo unspecified) | / | -4% | / | 2% | / | ?
O=C(CC(C(=O)O)n1ccnc1)c1ccc(Cl)cc1 (stereo unspecified) | / | / | / | / | -15% | /
CCn1c(C)nc2cc(C(=O)NNC(=S)Nc3ccc(F)cc3)ccc21 | -1 | 0% | 10% | 0% | 10µM* | 29%
COc1ccc(Cl)cc1C(=O)O/N=C(\N)c1ccncc1 | -4 | -1% | 13% | 4µM* | -20% | ?
CC(C)OCCCNc1ncnc2sc3c(c12)CCCC3 | / | -6% | / | 3% | 0% | ?
O=C(Nc1nc2ccccc2s1)c1ccccc1[N+](=O)[O-] | 2 | -1% | 28µM* | 20% | 69% | ?
CC(C)(C)Nc1nc(Cl)nc(Nc2ccccc2)n1 | -1 | -1% | ? | 4% | 11µM* | ?
CCOc1ccc(OCC)c(NC(=O)CSc2nc3ccccc3c(=O)n2C)c1 | -2 | -29% | -3% | 0% | -69% | 10µM*
COc1cccc(CNC(=O)c2c(C)oc3nc(C)nc(N4CCOCC4)c23)c1 | / | 4% | / | 3% | / | ?
